Experimental data as given in PubChem BioAssay.
For some assays here: Results with a measured potency or affinity are listed apart. Calls of active or inactive are those of the source.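 How the source made its calls, unless noted: active means fluorescence ratio normalized to control raised more than 50% in primary screen plus both repeat runs; inactive means the rest.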

Experiments:
[1] = test system: TRPC4 beta (transient receptor potential cation channel C4), mouse; experiment: activators of mouse TRPC4 channel, confirmation, cell-based, Fluo4 calcium, HEK293 TRPC4beta/mu-opioid, duplicates, 10 µM (AID 2426); conditions: Fluo4 calcium fluorescence, at 10 µM; active compounds read high;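 on activation: percent rise of integrated ratio over buffer wells lacking compound which define 0%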
[2] = test system: transient receptor potential cation channel C4 beta (TRPC4), mouse; experiment: activators of mouse TRPC4 channel, confirmation, cell-based, second round, Fluo4, HEK293 TRPC4beta/mu-opioid, 1 µM (AID 2461;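 active means primary screen active and over 50% activation in each of two duplicate runs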;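 on activation: 0% = wells without test compound as baseline of integrated fluorescence ratio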); conditions: Fluo4 calcium fluorescence, at 1 µM; active compounds read high
[3] = test system: TRPC4 (transient receptor potential cation channel C4 beta), mouse; experiment: positive allosteric modulators of mouse TRPC4, confirmation, cell-based, second round, Fluo-4, HEK293 TRPC4beta/mu-opioid, 1 µM (AID 2554;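 active means primary screen hit whose fluorescence ratio, in both repeats, exceeds the weak agonist control mean by 3 SD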); conditions: DAMGO EC20, Fluo-4 calcium flux, at 1 µM; active compounds read high
[4] = test system: TRPC4 beta (transient receptor potential cation channel C4), mouse; experiment: positive allosteric modulators of mouse TRPC4, confirmation, cell-based, Fluo-4, HEK293 TRPC4beta/mu-opioid (AID 2555;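 active means primary screen hit whose calcium fluorescence ratio, in both repeats, exceeds the weak agonist control mean by 3 SD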); conditions: DAMGO EC20, Fluo-4 calcium flux, at 10 µM; active compounds read high
[5] = biological target: Short transient receptor potential channel 4 (Mus musculus) (UniProt Q9QUQ5); experiment: inhibitors of mouse TRPC4 channel, confirmation, cell-based, Fluo4, HEK293 TRPC4beta/mu-opioid (AID 2636;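 active means calcium signal cut by more than 3 SD below the full-agonist control yet still positive, in both repeats and the earlier primary screen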); conditions: DAMGO, Fluo4 calcium flux, at 10 µM; active compounds read high
[6] = biological target: Short transient receptor potential channel 4 (Mus musculus) (UniProt Q9QUQ5); experiment: inhibitors of mouse TRPC4 channel, confirmation, cell-based, second round, Fluo4, HEK293 TRPC4beta/mu-opioid, 1 µM (AID 2637;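 active means calcium signal ratio cut to more than 3 SD under the fully stimulated control mean yet still positive, in both repeats and the primary screen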); conditions: Fluo4 calcium flux, DAMGO, at 1 µM; active compounds read high
[7] = biological target: Short transient receptor potential channel 4 (Mus musculus) (UniProt Q9QUQ5); experiment: TRPC4 positive allosteric modulators, dose response, cell-based, HEK293 TRPC4/mu-opioid, Fluo-4 calcium, EC20 DAMGO (AID 434941;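 active means earlier screen potentiator hit that boosts the TRPC4 ion channel at some dose, with a dose response; inactive means no potentiation, no dose response, or not a prior hit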;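 further: calcium entry triggered by an EC20 dose of DAMGO at the co-expressed mu-opioid receptor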)
[8] = biological target: Short transient receptor potential channel 4 (Mus musculus) (UniProt Q9QUQ5); experiment: mouse TRPC4 channel inhibitors, dose response, cell-based, HEK293 TRPC4/mu-opioid, Fluo-4 calcium (AID 434942;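 active means primary screen inhibitor hit that blocks the TRPC4 channel at some tested dose, yielding a dose curve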)
[9] = biological target: Short transient receptor potential channel 6 (Mus musculus) (UniProt Q61143); experiment: inhibition of mouse TRPC6 channel, confirmation, selectivity assay for TRPC4 inhibitor project, cell-based, HEK293, membrane potential dye, duplicate (AID 434948;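 active means active in primary screen and both duplicates, each dropping signal beyond three positive-control SD with fluorescence still positive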); conditions: HEK293 TRPC6, membrane potential dye fluorescence, at 10 µM, stimulated with maximal-effect acetylcholine; active compounds read high
[10] = biological target: Short transient receptor potential channel 6 (Mus musculus) (UniProt Q61143); experiment: activation of mouse TRPC6 channel, confirmation, selectivity assay for TRPC4 activator project, cell-based, HEK293, membrane potential dye, duplicate (AID 434950;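 active means membrane potential signal rise above negative control mean plus 3 SD in both duplicates, also active in the earlier TRPC4 screen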;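 on activation: 0% = buffer only wells and 100% = acetylcholine maximal-effect wells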); conditions: HEK293 TRPC6, membrane potential fluorescence, at 10 µM; active compounds read high
[11] = biological target: Short transient receptor potential channel 6 (Mus musculus) (UniProt Q61143); experiment: TRPC6 potentiation by TRPC4 potentiator hits, confirmation, selectivity assay for TRPC4 potentiator project, HEK293 cells, membrane potential dye, duplicate (AID 434952;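 active means compound raising the membrane signal above positive-control mean plus 3 SD in both repeats, and a primary screen hit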); conditions: HEK293 TRPC6, membrane potential dye fluorescence, at 10 µM, maximal acetylcholine added after compound; active compounds read high
[12] = biological target: Short transient receptor potential channel 4 (Mus musculus) (UniProt Q9QUQ5); experiment: calcium flux activators in TRPC4/5HT1a cells, counter-screen for TRPC4 activator project, cell-based, second counter screen, HEK293 TRPC4/5HT1a, Fluo-4 (AID 434977;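 active means calcium signal rise above buffer-control mean plus 5 SD in both duplicates, and also a hit in the primary screen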;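 on activation: plate controls were assay buffer for no effect and maximal serotonin response for full effect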); conditions: Fluo-4 calcium flux, at 10 µM; active compounds read high
[13] = calcium flux inhibitors in TRPC4/5HT1a cells, confirmation, counter-screen for TRPC4 inhibitor project, cell-based, second counter screen, HEK293 TRPC4/5HT1a, Fluo-4 (AID 434978;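 active means primary screen active whose calcium signal fell more than 3 SD beyond the full-serotonin control mean in both duplicate plates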;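 further: serotonin given first at submaximal then at maximal dose after compound preincubation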); conditions: Fluo-4 calcium flux, at 10 µM, serotonin added to trigger calcium flux; active compounds read high
[14] = test system: TRPC4 (mouse), co-expressed with 5HT1a in HEK293; experiment: calcium flux potentiators in TRPC4/5HT1a cells, confirmation, counter-screen for TRPC4 potentiator project, cell-based, second counter screen, HEK293 TRPC4/5HT1a, Fluo-4 (AID 434979;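 active means signal rise over 3 SD above mean of control wells given weak agonist, in both repeats and first screen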); conditions: Fluo-4 calcium flux, at 10 µM, serotonin added at its EC20 dose; active compounds read high
[15] = calcium flux activation in mu-opioid HEK293 cells, confirmation, counter-screen for TRPC4 activator project, cell-based, HEK293 mu-opioid receptor line (AID 449723;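 active means hit in primary screen, with calcium signal over 5 SD above buffer well mean in both duplicates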;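 further: counter screen cells carry the mu-opioid receptor alone and lack TRPC4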); conditions: Fluo-4 calcium fluorescence, at 10 µM; active compounds read high
[16] = calcium flux enhancement in mu-opioid HEK293 cells, confirmation, counter-screen for TRPC4 allosteric potentiator project, cell-based, HEK293 mu-opioid receptor line (AID 449724;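 active means calcium signal rise more than 3 SD above the low-dose agonist control mean, in both duplicate plates and the primary screen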); conditions: Fluo-4 calcium flux, at 10 µM, compound added before EC20 DAMGO stimulus; active compounds read high

Sequence of Short transient receptor potential channel 4 (Mus musculus) (Q9QUQ5 whole entry, looked up): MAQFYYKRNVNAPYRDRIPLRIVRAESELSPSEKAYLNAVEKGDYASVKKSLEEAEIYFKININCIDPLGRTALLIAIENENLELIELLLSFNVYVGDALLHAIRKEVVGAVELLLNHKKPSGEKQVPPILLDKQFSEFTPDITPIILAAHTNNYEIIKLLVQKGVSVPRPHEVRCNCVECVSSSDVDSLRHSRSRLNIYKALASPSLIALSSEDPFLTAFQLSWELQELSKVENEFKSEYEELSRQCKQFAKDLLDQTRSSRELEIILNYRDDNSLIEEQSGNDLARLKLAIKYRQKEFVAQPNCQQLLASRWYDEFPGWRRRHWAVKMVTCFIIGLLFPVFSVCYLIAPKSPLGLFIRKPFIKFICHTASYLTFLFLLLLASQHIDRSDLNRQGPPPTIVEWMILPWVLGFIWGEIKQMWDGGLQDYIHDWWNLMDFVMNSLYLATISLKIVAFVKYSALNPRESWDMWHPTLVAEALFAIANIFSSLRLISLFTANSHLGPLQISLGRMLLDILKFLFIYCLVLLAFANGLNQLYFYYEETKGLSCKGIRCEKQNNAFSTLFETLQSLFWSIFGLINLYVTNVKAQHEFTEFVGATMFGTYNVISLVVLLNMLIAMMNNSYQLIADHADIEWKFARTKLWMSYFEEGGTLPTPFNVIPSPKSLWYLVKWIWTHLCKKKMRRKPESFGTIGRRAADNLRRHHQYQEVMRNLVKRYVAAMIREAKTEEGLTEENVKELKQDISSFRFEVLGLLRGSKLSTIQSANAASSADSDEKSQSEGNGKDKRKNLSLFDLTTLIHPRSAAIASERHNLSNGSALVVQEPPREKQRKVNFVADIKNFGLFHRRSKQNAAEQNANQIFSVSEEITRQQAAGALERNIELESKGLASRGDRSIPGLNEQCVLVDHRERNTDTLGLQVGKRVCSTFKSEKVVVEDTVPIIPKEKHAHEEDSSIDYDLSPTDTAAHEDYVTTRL
Sequence of Short transient receptor potential channel 6 (Mus musculus) (Q61143 whole entry, looked up): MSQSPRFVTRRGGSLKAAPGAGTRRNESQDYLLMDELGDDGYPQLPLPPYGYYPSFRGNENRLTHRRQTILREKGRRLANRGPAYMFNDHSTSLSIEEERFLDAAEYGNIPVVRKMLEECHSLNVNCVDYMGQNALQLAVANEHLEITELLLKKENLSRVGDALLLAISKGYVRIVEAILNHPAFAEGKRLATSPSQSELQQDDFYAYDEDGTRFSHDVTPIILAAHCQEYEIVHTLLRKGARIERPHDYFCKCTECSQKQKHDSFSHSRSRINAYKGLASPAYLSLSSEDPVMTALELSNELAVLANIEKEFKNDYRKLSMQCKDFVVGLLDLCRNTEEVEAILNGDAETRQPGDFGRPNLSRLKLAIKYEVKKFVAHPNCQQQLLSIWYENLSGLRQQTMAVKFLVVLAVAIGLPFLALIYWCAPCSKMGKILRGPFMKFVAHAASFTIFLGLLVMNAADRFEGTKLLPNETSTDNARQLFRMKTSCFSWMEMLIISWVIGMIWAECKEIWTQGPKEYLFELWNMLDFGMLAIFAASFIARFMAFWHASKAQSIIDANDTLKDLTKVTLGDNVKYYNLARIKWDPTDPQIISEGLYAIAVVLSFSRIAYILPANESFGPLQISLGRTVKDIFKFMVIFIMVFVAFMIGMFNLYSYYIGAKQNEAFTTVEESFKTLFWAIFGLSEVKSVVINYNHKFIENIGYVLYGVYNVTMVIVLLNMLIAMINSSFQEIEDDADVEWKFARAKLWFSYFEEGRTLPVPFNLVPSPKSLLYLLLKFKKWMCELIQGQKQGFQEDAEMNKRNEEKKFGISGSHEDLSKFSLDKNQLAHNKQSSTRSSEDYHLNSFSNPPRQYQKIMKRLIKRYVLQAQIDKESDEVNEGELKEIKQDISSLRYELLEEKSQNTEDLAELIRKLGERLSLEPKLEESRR

COc1ccc(C(CNCC(=O)Nc2ccccc2F)N(C)C)cc1 (centres undefined)
inactive: outcome [1] | outcome [3] | outcome [4] | outcome [5] | outcome [6] | outcome [7] | outcome [8] | outcome [9] | outcome [11] | outcome [12] | outcome [13] | outcome [14] | outcome [15] | outcome [16]
active: activation [2] 105% | activation [10] 59%

CCOC(=O)C1(CCc2ccccc2)CCN(Cc2ccc(OC)cc2)CC1
active: activation [1] 101% | activation [10] 77.5%
inactive: outcome [2] | outcome [3] | outcome [4] | outcome [5] | outcome [6] | outcome [7] | outcome [8] | outcome [9] | outcome [11] | outcome [12] | outcome [13] | outcome [14] | outcome [15] | outcome [16]

O=C(c1cccs1)N1CCN(c2ncc(Br)cn2)CC1
inactive: outcome [3] | outcome [4] | outcome [5] | outcome [6] | outcome [7] | outcome [8] | outcome [9] | outcome [11] | outcome [13] | outcome [14] | outcome [15] | outcome [16]
active: activation [1] 215% | activation [2] 91% | activation [10] 35.5% | activation [12] 79.8%

CCOC(=O)C1(CC2CCCCO2)CCN(Cc2c(C)cc(C)cc2-n2cccn2)CC1 (centres undefined)
inactive: outcome [3] | outcome [4] | outcome [5] | outcome [6] | outcome [7] | outcome [8] | outcome [9] | outcome [11] | outcome [12] | outcome [13] | outcome [14] | outcome [15] | outcome [16]
active: activation [1] 75% | activation [2] 103% | activation [10] 62.5%

O=C(NNC(=S)NC(=O)c1ccccc1Cl)c1cccc([N+](=O)[O-])c1
inactive: outcome [2] | outcome [3] | outcome [4] | outcome [5] | outcome [6] | outcome [7] | outcome [8] | outcome [9] | outcome [11] | outcome [13] | outcome [14] | outcome [16]
active: activation [1] 120% | activation [10] 29% | activation [12] 77.4% | activation [15] 23%

CCn1c(=O)cc(OCC(=O)NCCCN2CC(C)CC(C)C2)c2ccccc21 (centres undefined)
inactive: outcome [3] | outcome [4] | outcome [5] | outcome [6] | outcome [7] | outcome [8] | outcome [9] | outcome [10] | outcome [11] | outcome [13] | outcome [14] | outcome [15] | outcome [16]
active: activation [1] 80% | activation [2] 73% | activation [12] 17.3%

COc1ccc(C(=O)NC(=S)NNC(=O)c2c(-c3ccccc3)noc2C)cc1
active: activation [1] 100% | activation [10] 28.5% | activation [12] 105% | activation [15] 28.5%
inactive: outcome [2] | outcome [3] | outcome [4] | outcome [5] | outcome [6] | outcome [7] | outcome [8] | outcome [9] | outcome [11] | outcome [13] | outcome [14] | outcome [16]

CC(=O)Nc1ccc(CN2CCCC(C(=O)c3ccc(C(F)(F)F)cc3)C2)cc1 (centres undefined)
active: activation [1] 358% | activation [2] 86% | activation [10] 37.5% | activation [12] 40.5%
inactive: outcome [3] | outcome [4] | outcome [5] | outcome [6] | outcome [7] | outcome [8] | outcome [9] | outcome [11] | outcome [13] | outcome [14] | outcome [15] | outcome [16]

O=C(NCCc1ccccn1)c1ccc(OC2CCN(CCc3ccccc3)CC2)cc1
active: activation [1] 76% | activation [10] 44.5%
inactive: outcome [2] | outcome [3] | outcome [4] | outcome [5] | outcome [6] | outcome [7] | outcome [8] | outcome [9] | outcome [11] | outcome [12] | outcome [13] | outcome [14] | outcome [15] | outcome [16]

CN(C)C(CNc1ncnc2sc3c(c12)CCCC3)c1ccco1 (centres undefined)
active: activation [1] 110%
inactive: outcome [2] | outcome [3] | outcome [4] | outcome [5] | outcome [6] | outcome [7] | outcome [8] | outcome [9] | outcome [10] | outcome [11] | outcome [12] | outcome [13] | outcome [14] | outcome [15] | outcome [16]

CCCCN(CC)CCNC(=O)c1cc2cc3ccc(Cl)cc3nc2o1
active: activation [1] 67% | potentiation [3] 20% | potentiation [4] 47% | activation [12] 18.8% | potentiation [14] 40.5%
inactive: outcome [2] | outcome [5] | outcome [6] | outcome [7] | outcome [8] | outcome [9] | outcome [10] | outcome [11] | outcome [13] | outcome [15] | outcome [16]

CC1CCCN(CCCNC(=O)c2ccc3c(c2)N(Cc2ccccc2F)C(=O)c2ccccc2S3(=O)=O)C1 (centres undefined)
inactive: outcome [3] | outcome [4] | outcome [5] | outcome [6] | outcome [7] | outcome [8] | outcome [9] | outcome [10] | outcome [11] | outcome [13] | outcome [14] | outcome [15] | outcome [16]
active: activation [1] 125% | activation [2] 68% | activation [12] 24.4%

CN(C)C(CNC(=S)Nc1ccccc1)c1cccnc1 (centres undefined)
inactive: outcome [3] | outcome [4] | outcome [5] | outcome [6] | outcome [7] | outcome [8] | outcome [9] | outcome [11] | outcome [12] | outcome [13] | outcome [14] | outcome [15] | outcome [16]
active: activation [1] 76% | activation [2] 82% | activation [10] 36%

CCn1cc(CN2CCCC(C(=O)Nc3ccc(-c4nc5ccccc5[nH]4)cc3)C2)c(C)n1 (centres undefined)
inactive: outcome [3] | outcome [4] | outcome [5] | outcome [6] | outcome [7] | outcome [8] | outcome [9] | outcome [11] | outcome [13] | outcome [14] | outcome [15] | outcome [16]
active: activation [1] 169% | activation [2] 116% | activation [10] 52% | activation [12] 35.7%
